“And” between values parts separate entries of the source, which are not always exact repeats. Equal values may be shown once. The panel holds about 83,000 compounds, 20% with a hit somewhere; the sample as a whole holds those more often.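 Note: values are percent growth. 100 is the growth of untreated cells, values between 100 and 0 indicate rising inhibition; between -100 and 0 indicates cell death.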 A number with no mark means an inactive call. The source made the active and inactive calls. Rule for the calls: active = growth percent below 10; inactive = the rest.
Key:
Assay in all cases: NCI-60 one-dose screen, 48 h (100 = growth as untreated, 0 = no growth, -100 = all killed)
Conditions in all cases: 10 µM unless noted
SR leukemia = tested on: SR leukemia
RPMI-8226 leukemia = tested on: RPMI-8226 leukemia
OVCAR-8 ovarian = tested on: OVCAR-8 ovarian
OVCAR-5 ovarian = tested on: OVCAR-5 ovarian
OVCAR-4 ovarian = tested on: OVCAR-4 ovarian
SK-OV-3 ovarian = tested on: SK-OV-3 ovarian
IGROV1 ovarian = tested on: IGROV1 ovarian
OVCAR-3 ovarian = tested on: OVCAR-3 ovarian
HS 578T breast = tested on: HS 578T breast
NCI/ADR-RES ovarian = tested on: NCI/ADR-RES ovarian
T-47D breast = tested on: T-47D breast
BT-549 breast = tested on: BT-549 breast
MDA-MB-435 melanoma = tested on: MDA-MB-435 melanoma
SW-620 colon = tested on: SW-620 colon
MCF7 breast = tested on: MCF7 breast
HCT-116 colon = tested on: HCT-116 colon
HCC-2998 colon = tested on: HCC-2998 colon
KM12 colon = tested on: KM12 colon

Compound	growth (SR leukemia)	growth (RPMI-8226 leukemia)	growth (OVCAR-8 ovarian)	growth (OVCAR-5 ovarian)	growth (OVCAR-4 ovarian)	growth (SK-OV-3 ovarian)	growth (IGROV1 ovarian)	growth (OVCAR-3 ovarian)	growth (HS 578T breast)	growth (NCI/ADR-RES ovarian)	growth (T-47D breast)	growth (BT-549 breast)	growth (MDA-MB-435 melanoma)	growth (SW-620 colon)	growth (MCF7 breast)	growth (HCT-116 colon)	growth (HCC-2998 colon)	growth (KM12 colon)
Cc1oc2c(Cc3ccc(NC(=O)c4ccc(Cl)cc4)cc3)ncnc2c1C(=O)NO	71.2%	92.4%	98.5%	103%	109%	94.1%	103%	95.8%	113%	98.2%	96.8%	103%	92.5%	105%	91.1%	98%	97.9%	95.9%
CCNC(=O)Nc1ncccc1OCc1ccc(F)cc1	105%	106%	109%	92.4%	96.4%	94.2%	102%	102%	112%	93.4%	90.3%	114%	101%	104%	84%	97.9%	91.2%	88.1%
CCCCCCCCN(CCCCCCCC)CC(O)c1cc(Cl)ccc1OC (stereo not given)	14.5%	41.5%	87.9%	72.6%	66.9%	78.1%	84.9%	91.9%	69.1%	82.6%	51%	102%	83.6%	67.2%	54.7%	35.7%	51.7%	61.8%
OCc1cc(CN2CCCCC2)c(O)c2ncccc12	27%	71.9%	50.5%	59.1%	34.9%	49.4%	52.7%	45%	85.6%	8.71% (active)	57.4%	59.7%	77%	39.7%	44.7%	44.1%	51.6%	30.2%
CC12CCC(C(=O)CC1=O)C2(C)C (stereo not given)	122% and 93%	101% and 94.2%	103% and 99.5%	101% and 106%	101%	104% and 105%	110% and 104%	105% and 106%	108% and 120%	111% and 103%	105% and 93.4%	110% and 104%	106% and 110%	105% and 109%	103% and 98.4%	106% and 97.1%	108% and 98.5%	108% and 101%
Cc1ccc(-c2nc(C#N)c(S(=O)(=O)N(C)C)o2)cc1	-10.1% (active)	84.3%	80.3%	97.7%	108%	102%	80.5%	77%	105%	105%	75.3%	77.4%	97.7%	81%	46.1%	63.2%	93.1%	95.4%
CCOC(=O)C(=Cc1ccc(C#N)cc1)C(=O)OCC	0.158% (active)	-1.68% (active)	34.5%	30.8%	53.9%	84.9%	32.7%	17%	78.5%	20.3%	9.64% (active)	47.3%	8.84% (active)	0.79% (active)	12.3%	-13.1% (active)	78.7%	29.8%
COc1ccc(-c2ccccc2)cc1-c1c(Nc2cc(Cl)cc(Cl)c2O)c(=O)c1=O	23.2%	25.4%	12.3%	28.7%	16.8%	-10.8% (active)	31%	5.32% (active)	3.42% (active)	1.38% (active)	-8.93% (active)	19.7%	-4.35% (active)	17.5%	5.24% (active)	11.2%	13.8%	7.85% (active)
c1cc(NCCCCN2CCOCC2)c2ccc3c(ccc4c(NCCN5CCOCC5)ccnc43)c2n1	-7.92% (active)	98.2%	79.2%	111%	91.5%	101%	65.6%	105%	88.6%	88.1%	94.9%	103%	98.5%	-16.5% (active)	58.5%	48.4%	87.8%	92.1%
O=C1N=c2ccccc2=C1c1sc(=S)n(C2CC(=O)N(c3ccc(Cl)cc3)C2=O)c1O (stereo not given)	36.5%	103%	98.6%	105%	103%	103%	101%	109%	98.1%	102%	97.9%	105%	102%	99.8%	91.1%	96.7%	105%	100%
O=c1oc2c(Br)cc(Br)cc2cc1-c1cc(-c2ccc(-c3cc(-c4cc5cc(Br)cc(Br)c5oc4=O)nc(-c4cc5cc(Br)cc(Br)c5oc4=O)c3)cc2)cc(-c2cc3cc(Br)cc(Br)c3oc2=O)n1	92.5%	102%	108%	109%	113%	101%	106%	104%	90.7%	98.1%	98.9%	112%	114%	100%	98%	99.3%	102%	96.1%
CC1(C)C(N)=Nc2cc(OCCCCN3Cc4ccccc4C3)c(OCC3CC3)cc21	93.4%	100%	76.2%	80.3%	82.6%	89%	79.4%	78%	88.3%	92.6%	37.7%	83.7%	71.9%	92.8%	48.5%	47%	-0.545% (active)	96%
COC(=O)/C=C1/SC(=Nc2ccc([N+](=O)[O-])cc2)N(CCc2c[nH]c3ccccc23)C1=O	1.73% (active)	2.18% (active)	42%	112%	66.2%	105%	62%	43.1%	63.5%	66.9%	46.5%	60.8%	55.5%	47.3%	20.1%	21.8%	78.3%	66.4%
O=C1/C(=C/c2cn(-c3ccccc3)nc2-c2ccccc2)SC(=S)N1c1ccccc1	108%	107%	104%	106%	103%	111%	94.5%	109%	101%	103%	99.1%	98%	98.3%	99.8%	93.8%	102%	96.6%	101%
Cc1cccc(-c2nnc(SCC(=O)Nc3ncc(Cc4ccccc4)s3)n2N2C(=O)CSC2=S)c1	44.8%	77.2%	24.7%	72.7%	-14.9% (active)	87.2%	50.5%	50.8%	1.22% (active)	80.2%	43.8%	78.5%	48.5%	49.6%	56.2%	25%	70.9%	71.7%

Reference: PubChem BioAssay (NCI)
